# Assay: qHTS profiling for inhibitors of Plasmodium falciparum (DD2) proliferation (AID 743323)
# Settings: lower = more inhibition; at 28.7 µM (top of the series) unless noted
# Summary of the method: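 Parasite DNA quantified by SYBR Green fluorescence (ex 485, em 535 nm) after saponin/Triton lysis and overnight dark incubation. Cultures: 0.3% parasitemia, 2.5% hematocrit, 72 h, 37 C; data scaled between DMSO and 0.29 uM artemisinin.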
row,SMILES,"activity, percent of control [%]"
1,CNC(=O)c1cc(COc2nnc(Nc3ccc(Cl)cc3)c3ccoc23)ccn1,68.5
2,CC(C)C[C@@H](C(=O)N[C@H](C(=O)OC1CCCC1)c1ccccc1)[C@H](O)C(=O)NO,9.3
3,CCN(CC)CCCCNc1nc2cc(Cl)c(Cl)cc2nc1-c1ccc(-c2cccs2)s1,1.46
4,C[C@@H](O[C@H]1OCCN(Cc2n[nH]c(=O)[nH]2)[C@@H]1c1ccc(F)cc1)c1cc(C(F)(F)F)cc(C(F)(F)F)c1,26.1
5,O=C1NC(=O)C(c2cnc3ccccn23)=C1c1cn2c3c(cccc13)CN(C(=O)N1CCOCC1)CC2,63.3
6,OCCn1cc(-c2ccc3c(c2)CCC3=NO)c(-c2ccncc2)n1,97.1

# Assay: qHTS profiling for inhibitors of Plasmodium falciparum (HB3) proliferation (AID 743324);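 also: 100% = DMSO vehicle wells and 0% = artemisinin-treated control wells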
# Settings: Plasmodium falciparum HB3 blood-stage proliferation; at 28.7 µM (top of the series) unless noted
# Summary of the method: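 P. falciparum HB3 grown in erythrocytes (0.3% parasitemia, 2.5% hematocrit final) with compound for 72 h at 37 C, 5% CO2. Parasite DNA detected by SYBR Green after saponin/triton lysis overnight; normalized to 0.29 uM artemisinin and DMSO.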
row,SMILES,"remaining proliferation (% of control), lower = more inhibition [%]"
1,CNC(=O)c1cc(COc2nnc(Nc3ccc(Cl)cc3)c3ccoc23)ccn1,28.7
2,CC(C)C[C@@H](C(=O)N[C@H](C(=O)OC1CCCC1)c1ccccc1)[C@H](O)C(=O)NO,11
3,CCN(CC)CCCCNc1nc2cc(Cl)c(Cl)cc2nc1-c1ccc(-c2cccs2)s1,4.08
4,C[C@@H](O[C@H]1OCCN(Cc2n[nH]c(=O)[nH]2)[C@@H]1c1ccc(F)cc1)c1cc(C(F)(F)F)cc(C(F)(F)F)c1,9.06
5,O=C1NC(=O)C(c2cnc3ccccn23)=C1c1cn2c3c(cccc13)CN(C(=O)N1CCOCC1)CC2,10.8
6,OCCn1cc(-c2ccc3c(c2)CCC3=NO)c(-c2ccncc2)n1,73.4

# Assay: qHTS profiling of the MIPE4 collection as inhibitors of Plasmodium falciparum (3D7) proliferation (AID 743344);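 also: scaled between DMSO vehicle wells and 0.29 µM artemisinin as full inhibition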
# Settings: P. falciparum 3D7 in erythrocytes, SYBR Green DNA fluorescence, 72 h; at 28.5 µM (top of the series) unless noted
# Summary of the method: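 Erythrocytes infected with P. falciparum (0.3% parasitemia, 2.5% hematocrit) incubated with compounds 72 h at 37 C, 5% CO2. Lysis with saponin/Triton buffer containing SYBR Green I, overnight at room temperature in the dark; DNA fluorescence (485/535 nm) normalised to 0.29 uM artemisinin and DMSO.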
row,SMILES,"parasite growth, % of DMSO control [%]"
1,CC(C)c1onc(-c2c(Cl)cccc2Cl)c1COc1ccc(C=Cc2cccc(C(=O)O)c2)c(Cl)c1,60.6
2,O=C1NC(=O)C(=Cc2ccc(-c3ccc(F)cc3O)o2)S1,34.3
3,COc1cc2nccc(Oc3ccc(NC(=O)Nc4ccc(F)cc4F)c(F)c3)c2cc1OC,17.2
4,C#C[C@]1(O)CC[C@H]2[C@H]3CCc4cc(OC)ccc4[C@H]3CC[C@@]21C,76.5
5,CCC(=O)OCC(=O)[C@@]1(OC(=O)CC)[C@@H](C)C[C@@H]2[C@H]3CCC4=CC(=O)C=C[C@]4(C)[C@@]3(F)[C@@H](O)C[C@@]21C,12
6,CNC(=O)c1cc(COc2nnc(Nc3ccc(Cl)cc3)c3ccoc23)ccn1,40.5
7,CC(C)(C)c1nc(-c2cccc(NS(=O)(=O)c3c(F)cccc3F)c2F)c(-c2ccnc(N)n2)s1,18.2
8,CC(C)C[C@@H](C(=O)N[C@H](C(=O)OC1CCCC1)c1ccccc1)[C@H](O)C(=O)NO,15.1
9,COC1CCC(C(=O)c2ccc3nc4c(cc3c2)CCCO4)CC1 (stereo unspecified),21.8
10,CC(C)(O)CC(=O)NCCn1ccc2ncnc(Nc3ccc(Oc4cccc(C(F)(F)F)c4)c(Cl)c3)c21,11.6
11,CC[C@H](NC(=O)[C@H](C)NC)C(=O)N1C[C@@H](O)C[C@H]1Cc1c(-c2[nH]c3cc(F)ccc3c2C[C@H]2C[C@H](O)CN2C(=O)[C@H](CC)NC(=O)[C@H](C)NC)[nH]c2cc(F)ccc12,4.9
12,C[C@H]1COC2=C1C(=O)C(=O)c1c2ccc2c1CCCC2(C)C,5.99
13,Cn1cnc(-c2cc3nccc(Oc4ccc(NC(=S)NC(=O)Cc5ccccc5)cc4F)c3s2)c1,8.29
14,Fc1ccc(C(c2ccc(F)cc2)N2CCN(CC=Cc3ccccc3)CC2)cc1,6.36
15,Cc1c(-c2cccc3c(CCCOc4cccc5ccccc45)c(C(=O)O)n(Cc4cccnc4)c23)c(COc2ccc(N3CCN([S+](=O)([O-])N(C)C)CC3)cc2)nn1C,5.78
16,COc1c(C)c2c(c(O)c1CC=C(C)CCC(=O)O)C(=O)OC2,15.7
17,N[C@@H](CC(=O)N1CCn2c(nnc2C(F)(F)F)C1)Cc1cc(F)c(F)cc1F,94.7
18,CN(C(Cc1ccc(OS(=O)(=O)c2cccc3cnccc23)cc1)C(=O)N1CCN(c2ccccc2)CC1)S(=O)(=O)c1cccc2cnccc12 (stereo unspecified),6.17
19,COc1cc(C=CC(=O)O)ccc1O,88.4
20,CCC(=C(CC)c1ccc(O)cc1)c1ccc(O)cc1,57.2
21,Cc1ccc2c(=O)c3cccc(CC(=O)O)c3oc2c1C,95.5
22,COc1ccc2c(c1)c(C1=C(c3c[nH]c4ccccc34)C(=O)NC1=O)cn2CCCN(C)C,5.52
23,CCN(CC)CCCCNc1nc2cc(Cl)c(Cl)cc2nc1-c1ccc(-c2cccs2)s1,9.66
24,CC[C@]1(O)C[C@H]2CN(CCC3=c4ccccc4=N[C]3[C@@](C(=O)OC)(c3cc4c(cc3OC)N(C)[C@H]3[C@@](O)(C(N)=O)[C@H](O)[C@]5(CC)C=CCN6CC[C@]43[C@@H]65)C2)C1,18.7
